Bioassay records deposited in PubChem by National Center for Advancing Translational Sciences (NCATS).
MCF10A rereplic: inducers of DNA re-replication in MCF 10A breast cells | MCF 10A DNA re-replication, Hoechst nuclear intensity, 48 h | Potency, µM (series often up to 46.1 µM), for inactives: at the highest dose activity, positive = re-replication, most hits filed as activators | hit rate 2.9% among 350,000 | AID 624296; note: % of control where 0% means no effect; nearly all actives have a fitted effect of over 50% in size
KB-V1 MDR tox: kills drug-selected multidrug resistant KB-V1 cells | KB-V1 MDR cells viability, CellTiter-Glo, 72 h | Potency, µM (doses to about 46.1 µM), actives largely listed as cytotoxic | hit rate 3.4% among 400,000 | AID 1347076; note: % is set by controls: 0 for no effect and ±100 for the full control effect; nearly all actives have a fitted effect of over 60% in size
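Luminescent ATP read-out (CellTiter-Glo, 10 min) measures survival of drug-selected KB-V1 MDR cells after 72 h, 37 degrees C compound exposure. Medium: phenol-red-free DMEM, 10% FBS. Values from fitted concentration-response curves.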
ALOX12 inh: blocks human arachidonate 12S-lipoxygenase | purified 12hLO, xylenol orange hydroperoxide absorbance | Potency, µM (top dose mostly 108 µM), for inactives: at the top dose activity change, negative = inhibition, most hits filed as inhibitors | hit rate 1.1% among 580,000; note: % is set by controls: 0 for no effect and ±100 for the full control effect
Target sequence (P18054 whole entry, looked up): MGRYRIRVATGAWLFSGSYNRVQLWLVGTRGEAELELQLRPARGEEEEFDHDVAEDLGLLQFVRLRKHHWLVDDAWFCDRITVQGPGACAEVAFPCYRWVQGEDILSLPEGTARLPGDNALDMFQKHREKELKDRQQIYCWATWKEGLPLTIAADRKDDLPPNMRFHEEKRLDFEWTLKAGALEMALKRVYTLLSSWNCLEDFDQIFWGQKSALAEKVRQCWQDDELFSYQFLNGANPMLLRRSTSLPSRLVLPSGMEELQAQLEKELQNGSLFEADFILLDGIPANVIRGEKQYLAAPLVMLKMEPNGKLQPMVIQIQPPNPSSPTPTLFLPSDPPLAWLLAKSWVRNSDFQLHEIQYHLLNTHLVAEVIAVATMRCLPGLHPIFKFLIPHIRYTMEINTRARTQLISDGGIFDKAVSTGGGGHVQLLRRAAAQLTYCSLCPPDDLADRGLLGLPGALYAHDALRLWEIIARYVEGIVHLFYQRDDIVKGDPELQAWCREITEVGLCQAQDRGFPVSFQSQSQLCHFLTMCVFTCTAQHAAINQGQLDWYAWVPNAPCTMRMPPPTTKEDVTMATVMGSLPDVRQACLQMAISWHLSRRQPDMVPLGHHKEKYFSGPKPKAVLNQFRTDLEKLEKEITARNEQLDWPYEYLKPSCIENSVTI
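Hydroperoxide product was detected by ferrous iron/xylenol orange as the 573 to 405 nm absorbance ratio. Arachidonic acid at 40 uM (final) was turned over for 30 min at room temperature by 150 nM human 12hLO, pH 7.0 Hepes buffer, after 15 min compound preincubation.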
KB-3-1 tox: kills parental KB-3-1 adenocarcinoma cells; AID 1347075; hit rate 1.4% among 400,000; Potency, µM (series often up to 46.1 µM), hits mostly cytotoxic; KB-3-1 viability, CellTiter-Glo ATP luminescence, 72 h; note: % is set by controls: 0 for no effect and ±100 for the full control effect; nearly all actives have a fitted effect of over 60% in size
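Using CellTiter-Glo luminescence, growth of non-resistant KB-3-1 adenocarcinoma cells is assessed 72 h after pin-tool compound addition at 37 °C. Normalized responses across the concentration series yield fitted curves.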
SW480 rereplic: DNA re-replication induction in SW480 cells | SW480 DNA re-replication, Hoechst DNA content imaging, 48 h | Potency, µM (titrated, usually from 46.1 µM), inactives show at the top dose re-replication activation, hits mostly activators | hit rate 1.8% among 340,000; note: % of control where 0% means no effect; nearly all actives have a fitted effect of over 55% in size
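Treated cells incubate 48 hr (37 C, 5% CO2), are stained 40 min with Hoechst, and nuclear fluorescence is enumerated; a rise in nuclei with high DNA signal marks re-replication.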
PINK1 modulator: modulators of PINK1 expression; PINK1 immunofluorescence, high-content cytometry, 24 h; Potency, µM (titrated, usually from 76.6 µM), for inactives: at the highest dose activation (PINK1 increase), actives largely listed as activators; hit rate 0.2% among 410,000; active = well fitted activation curve with a large enough effect; inconclusive = small, poorly fitted or top-dose-only effect; cell line not stated here; note: % of control where 0% means no effect; nearly all actives have a fitted effect of over 65% in size
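Compound titrations (5 concentrations, 24 h) on a stable cell line; DMSO and CCCP controls. Endpoint: fixed-cell PINK1 immunofluorescence with mitochondrial, cell and nuclear markers, scanned by microplate cytometer.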
An asterisk follows results filed as active; i = inactive; u = inconclusive; x = not tested or not shown; [ ] = remark or other dose. Shown are actives, neighbours in structure and some others; about 5.8% of the full set was active somewhere. Unless noted, calls come from the whole dose curve; as a rule, active = well fitted curve in the direction sought with a large enough effect; inconclusive = small, poorly fitted or top-dose-only effect, or another doubt; inactive = no such curve, though single readings can be large; an effect the other way counts as inactive or inconclusive. Potency is the fitted concentration of half-maximal effect.

SMILES	MCF10A rereplic	KB-V1 MDR tox	ALOX12 inh	KB-3-1 tox	SW480 rereplic	PINK1 modulator
COc1cc(NC(=O)c2cccc(N3C(=O)C(C)(C)CS3(=O)=O)c2)cc(OC)c1OC	x	x	27%	x	x	x
CC(C)c1ccc(NC(=O)C2Cc3c(-c4ccco4)ccnc3O2)cc1 (stereo unspecified)	x	21µM*	-8%	i	x	1%
O=C(Cc1n[nH]c(=O)c2ccccc12)N/N=C/c1cc2c(cc1Cl)OCO2	18µM*	i	-24%	i	u	-1%
CCOC(=O)c1cnc(-n2nc(C)cc2C)nc1NC	1%	u	-4%	i	u	0%[38.3 µM]
Cc1ccc(NC(=O)CN2C(=O)N/C(=C/c3ccc(C)o3)C2=O)cc1	-1%	i	35µM*	i	-4%	4%
COc1ccc(/C=N/Nc2nnc(Cc3ccccc3)c(=O)[nH]2)cc1	-13%	i	6%	i	-16%	-2%
CCN(CC)S(=O)(=O)c1ccc2c(c1)nc(CCC(=O)Nc1ccc3c(c1)OCO3)n2CC	2%	15µM*	-14%	i	-5%	0%
N#C/C(=C/c1cccs1)c1ccccn1	2%	i	0%	i	-14%	3%
Cc1ccccc1Cn1ccc(NC(=O)c2nn(C)cc2[N+](=O)[O-])n1	6.5µM*	u	-3%	i	10µM*	-1%
COc1cccc(-n2c(SCc3cc(=O)oc4cc(O)c(O)cc34)nc3ccccc3c2=O)c1	u	i	7.1µM*	i	u	-1%
C/C(=N\NC(=O)c1cc2ccccc2cc1O)c1ccccn1	16%	i	1%	u	u	6%
O=C(O)c1ccccc1Nc1ccc([N+](=O)[O-])cc1	10%	u	-12%	9.2µM*	2%	0%
O=C(NNC(=S)NC(=O)c1ccc(Br)cc1)c1cccc([N+](=O)[O-])c1	13%	i	40µM*	i	-13%	6%
COCc1nnc(NC(=O)C2c3ccccc3C(=O)N(CC(C)C)C23CCCC3)s1 (stereo unspecified)	x	x	-9%	x	x	x
O=C(CN1CCN(c2cnn(-c3ccccc3)c(=O)c2Cl)CC1)Nc1ccc2ccccc2c1	x	x	-32%	x	x	x
CC(=O)NC1(C)CCN(Cc2cccc(-c3ccc4c(ccn4C)c3)c2)C1 (stereo unspecified)	x	x	32µM*	x	x	x
Cc1cc(C(=O)COC(=O)c2ccccc2O)c(C)n1CC1CCCO1 (stereo unspecified)	12%	u	-11%	i	-15%	0%
COc1ccccc1N1C(=O)c2ccccc2NC1c1cn(C)c(=O)n(C)c1=O (stereo unspecified)	x	x	-1%	x	x	x
COc1cccc(CN2C(=O)C(C)N(C(=O)c3c(F)cccc3F)c3ccccc32)c1 (stereo unspecified)	u	i	21%	u	3%	0%
CCOc1ccc(NC(=O)[C@@H]2CCCN2C(=O)c2cccs2)cc1S(=O)(=O)N1CCCCC1	-1%	9.2µM*	393%	i	8%	0%
Cc1cc(/C=N/NC(=O)c2ccc(CN3CCOCC3)cc2)c(C)n1-c1ccccc1	25%	16µM*	7%	i	4%	-4%[38.3 µM]
Cc1ccc(CN2C(=O)[C@@H]3C[C@@H](O)CN3C3(CN(Cc4ccccc4F)C3)C2=O)o1	x	x	3%[176 µM]	x	x	x
CC1CCN(C(=O)COc2ccc(Cl)cc2C(N)=O)CC1	x	x	33%	x	x	x
CC(Sc1ncnc2nc[nH]c12)C(=O)Nc1ccc(OC(F)(F)F)cc1 (stereo unspecified)	x	x	5%	x	x	x
Cc1ccc(-c2nnc(NC(=O)CCS(=O)(=O)c3ccc(F)cc3)o2)c(C)c1	8.2µM*	i	9%	i	1%	0%
SMILES	MCF10A rereplic	KB-V1 MDR tox	ALOX12 inh	KB-3-1 tox	SW480 rereplic	PINK1 modulator
O=C(N/N=C/c1ccc(O)cc1)c1[nH]c2ccc(Br)cc2c1-c1ccccc1	u	i	-12%	7.3µM*	7.3µM*	3%
Cc1ccc(NC(=O)Cn2nc(C)c(S(=O)(=O)N(C)C)c2C)cc1C	5%	23µM*	-13%	i	1%	-2%
CC1CCCCC1NC(=O)C1(c2ccccc2)CCC1 (stereo unspecified)	x	x	65%	x	x	x
Cc1occc1C(=O)NC(C)CCc1ccccc1 (stereo unspecified)	21µM*	i	349%	i	1%	-3%
O=C(Nc1ccc(Cl)cc1)C1CCCCN1S(=O)(=O)c1ccccc1 (stereo unspecified)	u	3.7µM*	u	23µM*	u	14%
C=CCn1cc2c3c(cccc31)[C@H](CC(C)C)N[C@H](C(=O)NC1CCCC1)C2	x	x	-4%[176 µM]	x	x	x
Cc1ccc2c(c1)c(C)c(C)n2CC(O)CN1CCOCC1 (stereo unspecified)	28%	i	-19%	i	3%	-1%
COCCNC(=O)Nc1ccc2nc(-c3cccs3)c(-c3cccs3)nc2c1	23µM*	i	u	i	u	5%
Cc1ccc(C(=O)CCC(=O)OCC(=O)c2ccc(Cl)c(Cl)c2)cc1	x	x	-35%	x	x	x
N#Cc1c(NC(=O)CSc2ncn[nH]2)sc2c1CCCC2	u	u	0%	u	-5%	0%
N#CC1=C(N)Oc2cc3c(cc2C1c1ccc(Cl)cc1)OCO3 (stereo unspecified)	53%	i	u	i	6%	x
COc1cc(/C=N/NC(=O)/C(=C/c2ccccc2)CCO)ccc1O	-1%	i	26%	i	u	0%
CCOc1ccccc1OCC(=O)Nc1cccc2cccnc12	x	x	-8%	x	x	x
COc1ccc(NC(=O)N2c3ccc(OC)cc3C(C)=CC2(C)C)cc1	21µM*	u	u	i	-58%	-1%
O=C(Nc1ccc(N2CCC(N3CCCCC3)CC2)c(C(=O)O)c1)c1ccc(Br)cc1	x	i	u	i	x	0%
CCOC(=O)N1CCN(c2nc(-c3ccccc3)c3ccccc3n2)CC1	8.2µM*	i	x	i	16µM*	14%
CN(CCOc1ccc(F)cc1)Cc1ccccc1	-4%	i	u	i	-9%	6%
Cc1cc(C(=O)CSc2nc3ccc(Cl)cc3[nH]2)c(C)n1C	-2%	21µM*	-9%	i	-3%	12%[38.3 µM]
Cc1cc(Cl)ccc1OCC(=O)NCc1ccncc1	-8%	u	6%	i	-3%	2%[38.3 µM]
O=C(NCCOc1ccccc1)c1ccc2n[nH]nc2c1	4%	u	198%	i	4.6µM*	1%
